Results on 23 compounds are retold here after PubChem BioAssay (EPA / NIEHS).

Values joined by “and” are separate entries in the source; they are usually repeats but may differ in a detail not shown here. Equal entries are not always repeated. Active and inactive are the calls of the source. Rule for the calls: active = hit-call score of the fitted dose curve at least 0.9, where 1 is the maximum; inactive = score below 0.9.

This experiment is described as follows: CEETOX_H295R_PROG: CeeTox H295R High-throughput Steroidogenesis Assay for Progesterone (PROG) (AID 2283442).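 For AC50: human H295R adrenal cells primed with 10 µM forskolin before dosing.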 Particulars: actives raise or lower the signal. As to the method: CEETOX_H295R is a cell-based, multiplexed-readout assay that uses H295R, a human adrenal gland cell line, with measurements taken at 48 hours after chemical dosing in a 96-well plate.CEETOX_H295R_PROG is one of 23 assay component(s) measured or calculated from the CEETOX_H295R assay. It is designed to make measurements of hormone induction, a form of inducible reporter, as detected with absorbance signals by HPLC-MS-MS technology.Data from the assay component CEETOX_H295R_PROG was analyzed into 1 assay endpoint. This assay endpoint, CEETOX_H295R_PROG, was analyzed with bidirectional fitting relative to DMSO as the negative control and baseline of activity. Using a type of inducible reporter, gain or loss-of-signal activity using HPLC-MS-MS was used to understand synthesis of Progesterone in H295R cell line at 48hr of chemical exposure. To generalize the intended target to other relatable targets, this assay endpoint is annotated to the steroid hormone intended target family, where the subfamily is progestagens.
Cell culture and media preparation procedures were conducted in accordance with OECD Test No. 456 guidelines, with minor modifications. H295R cells (ATCC CRL-2128) were expanded for 5 passages and frozen in batches in liquid nitrogen. Prior to the steroidogenesis assay, H295R cells were thawed and passed at least 4 times. The maximum passage was 10. Cells were maintained in a 1:1 mixture of DMEM/F12 supplemented with 5ml/L ITS+ Premix (BD Bioscience) and 12.5 ml/L Nu-Serum (BD Bioscience). After seeding cells into 96-well plates at 50-60% confluency, cells were allowed to adhere overnight. Prior to chemical testing, culture medium was replaced with 175 uL medium containing 10 uM forskolin to stimulate steroidogenesis for 48 hours. Following prestimulation, forskolin medium was replaced with medium containing test chemical solubilized in DMSO (ensuring a final concentration of 0.1% DMSO). Test chemicals were incubated for 48 hours, then the medium was removed and split into 2 vials containing approximately 75uL each, and stored at -80 C prior to hormone analysis. For steroid quantification, media samples were shipped to OpAns, LLC (Durham, NC) on dry ice, and samples were thawed to room temperature prior to liquid-liquid extraction. Steroid hormones were extracted from media samples using methyl tertbutyl ether (MTBE). An extra derivatization with dansyl chloride was included for estrogen (estrone and estradiol) detection only. Steroid hormones were separated by HPLC, eluted using a reverse phase C18 gradient with electrospray positive ionization, followed by quantification by tandem mass spectrometry (MS/MS). Data were acquired on a MassHunter Workstation Acquisition version B03.01 (Agilent Technologies, Inc.) and processed using MassHunter Quantitative Analysis for QQQ. Accuracy was determined for each hormone analyte from 3 standards to determine upper and lower limits of quantification (ULOQ and LLOQ, respectively) using a 7-point standard curve. Precision and accuracy of the extraction and quantification methods were calculated as the percent relative standard deviation (%RSD) of the spiked standards and percent spiked standard recovered, respectively. The goal was to achieve 100% accuracy (i.e., recover all spiked-in standard at quantification with minimal loss during run time) and good precision (i.e., have %RSD <15% to ensure reproducibility). Test medium was removed following chemical exposure, and cell viability was evaluated in the same wells by MTT. MTT procedures were as follows: after removal of test medium, 500 uL of 0.5 mg/ml of 3-[4,5-dimethylthiazol-2-y]2,5-diphenyltetrazoliumbromide solution was added to the cells. Following a 4-hour incubation at 37 C and 5% CO2 to allow formazan-crystal formation, the MTT solution was removed and blue formazan salt crystals were solubilized using 500uL anhydrous isopropanol with shaking for 20 minutes. Absorbance was read at 570 and 650nm using a Packard Fusion microplate reader. […]
`ClC1=C(Cl)[C@]2(Cl)[C@@H]3[C@H]4C[C@H]([C@@H]5O[C@H]45)[C@@H]3[C@@]1(Cl)C2(Cl)Cl`: the AC50 was 3 µM (active).
With `N#Cc1ccc(N(CC(N)=O)CC(F)(F)F)cc1C(F)(F)F`, the call was inactive.
As to `O=C(NC(=O)c1c(F)cccc1F)Nc1cc(Cl)c(OC(F)(F)C(F)F)c(Cl)c1`, the result was inactive.
For `Cc1cccc(C)c1N`, the outcome was inactive.
For `CCNc1nc(NC(C)C)nc(SC)n1`, the outcome was inactive.
On the same count and under the same terms, with `C[C@]12CCC(=O)C=C1CC[C@@H]1[C@@H]2CC[C@@]2(C)[C@H]1CC[C@]2(C)O` the entry was “inactive”.
With `Cc1cc2c3c(c1)C(c1ccccc1)=N[C@@H](NC(=O)c1ccncc1)C(=O)N3CC2`, the AC50 is 28.1 µM (active).
For `Cc1ccc(O)c(C)c1`, the result was inactive.
`CCSC(=O)N(CC)C1CCCCC1`: the result was inactive.
Still for that read-out and setting: with `CCC(C)(CC)c1cc(NC(=O)c2c(OC)cccc2OC)on1` the entry was “inactive”; with `Oc1ccc(Cl)cc1Cl`, “inactive”; with `CC#Cc1cc(C)nc(Nc2ccccc2)n1`, “inactive”.
For `Nc1ccc(-c2ccc(N)cc2)cc1`, the AC50 was 15.2 µM (active).
With `c1cc2ccc3cccc4ccc(c1)c2c34`, the AC50 was 13.9 µM (active).
Turning to `Cc1ccccc1CO[C@@H]1C[C@@]2(C(C)C)CC[C@]1(C)O2`, the compound was classed as inactive.
With `CCOCCOC(C)=O`, the call was inactive.
`Cc1cc(O)ccc1Cl`: the call was inactive.
For `Clc1ccc(C(c2ccccc2Cl)C(Cl)(Cl)Cl)cc1` (stereo not drawn), the result was inactive.
Take `CCOP(=S)(OCC)SCSC(C)(C)C`: the call was inactive.
Turning to `Cc1cc(-c2ccc(N)c(C)c2)ccc1N`, the AC50 is 2.96 µM (active) and 31.1 µM (active).
As to `NS(=O)(=O)C(F)(F)C(F)(F)C(F)(F)C(F)(F)C(F)(F)C(F)(F)C(F)(F)C(F)(F)F`, the outcome was inactive.
Turning to `CCC(=O)O[C@H]1CC[C@H]2[C@@H]3CCC4=CC(=O)CC[C@]4(C)[C@H]3CC[C@]12C`, the AC50 was 2.65 µM (active).
`C[C@]12CCC(=O)C=C1CC[C@@H]1[C@@H]2CC[C@]2(C)C(=O)CC[C@@H]12`: the half-maximal activity concentration (AC50) is 0.271 µM (active).
